HT1080 IDH1KD tx: HT-1080 IDH1 knockdown cell toxicity (counter line); HT-1080 IDH1 knockdown viability, ATP luminescence, 48 h; Potency, µM (top dose mostly 46.1 µM), without a hit: at the highest dose activity, negative = toxicity, usual class: cytotoxic; hit rate 2% among 360,000; AID 686971;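 also: potency is read from the fitted curve at half-maximal effect; 0% = DMSO wells and -100% = cell-free medium wells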
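After a 2 h attachment period, IDH1KD HT-1080 cells took pin-transferred compound for 48 h at 37 °C; ATP-based luminescence after 10 min room-temperature reagent incubation reported viability.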
HT1080-NT tox: kills 2HG-producing HT-1080-NT fibrosarcoma cells | AID 686970 | Potency, µM (titrated, usually from 46.1 µM), for inactives: top-dose activity, negative = less viability, most hits filed as cytotoxic | hit rate 1.6% among 360,000 | HT-1080-NT fibrosarcoma viability, CellTiter-Glo ATP luminescence, 48 h;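 also: NT is the 2HG producing partner of a matched IDH1 knockdown line; potency is read from the fitted curve at half-maximal effect; 0% = DMSO-treated cells and -100% = media-only wells without cells; nearly all actives have a fitted effect of over 55% in size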
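Read-out is CellTiter-Glo luminescence after 10 minutes at room temperature, following 48 hours' compound treatment of HT-1080-NT cells (750 cells/well, RPMI, 5% FBS, 37 degrees C).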
IL-1B inflam inh: inflammasome signaling inhibition, IL-1 beta readout; THP-1 LPS/ATP IL-1B secretion, AlphaLISA, 16 h; active compounds read low; activity change, % at 57.5 µM; hit rate 4.7% among 360,000; AID 743279; in the data active = activity change below about -50%; inconclusive = mostly about -30% to -49%
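Secreted IL-1B measured by AlphaLISA bead assay after 16 h compound exposure of THP-1 cells; compounds (final up to 57.5 uM) added 1 h before LPS (250 ng/mL) and ATP (1.25 mM) stimulation; lower signal means less secretion.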
DT40 TDP1 no CPT: qHTS for Inhibitors of human tyrosyl-DNA phosphodiesterase 1 (TDP1): qHTS in cells in absence of CPT. DT40 Tdp1-/- hTDP1 cells, no CPT, ATP luminescence, 48 h. Potency, µM (top dose mostly 46.2 µM), without a hit: at the highest dose activity change, negative = growth inhibition, actives largely listed as inhibitors. hit rate 15% among 420,000; also: potency is read from the fitted curve at half-maximal effect; nearly all actives have a fitted effect of over 55% in size
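Seeded 400 DT40-hTDP1 cells/well (vehicle DMSO, no 20 nM CPT); pinned compounds; ≥48 hr at 37 °C; CellTiter-Glo luminescence as viability measure.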
DT40 TDP1 CPT: DT40-hTDP1 cell growth loss with CPT | hit rate 12% among 420,000 | chicken DT40 Tdp1-/-;hTDP1 cells + 20 nM CPT, ATP luminescence, 48 h | AID 686979 | Potency, µM (top dose mostly 46.2 µM), without a hit: at the top dose activity change, negative = growth inhibition, most hits filed as inhibitors; also: potency is read from the fitted curve at half-maximal effect; nearly all actives have a fitted effect of over 55% in size
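Chicken DT40 Tdp1-/- cells stably complemented with human TDP1 were seeded at 400 cells/well in medium containing 20 nM camptothecin, exposed to pin-transferred compounds, and grown at 37 °C for at least 48 hr. Viability was read as ATP luminescence.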
* marks the source's active call; other numbers are inactive results; ? = inconclusive; / = no result shown. An excerpt weighted towards active compounds, which were near 19% of everything screened. Unless noted, calls follow the shape of the dose curve; as a rule, active = well fitted curve in the direction sought with a large enough effect; inconclusive = small, poorly fitted or top-dose-only effect, or another doubt; inactive = no such curve, though single readings can be large; an effect the other way counts as inactive or inconclusive. Unless noted, % is scaled to controls: 0 for no effect and ±100 for the full control effect.

SMILES	HT1080 IDH1KD tx	HT1080-NT tox	IL-1B inflam inh	DT40 TDP1 no CPT	DT40 TDP1 CPT
Clc1ccc(CNCCCSc2ncccn2)cc1Cl	-12.5%	-11.5%	-62.0*	?	?
COc1ccc(/C=c2\[nH]c(=O)/c(=C/c3ccc(OC)c(OC)c3)[nH]c2=O)cc1OC	/	/	/	-23.0%	-1.4%
COc1cccc(-c2cc(C(=O)Nc3ccc4c(c3)OCO4)no2)c1	-12.0%	-8.6%	-13.4	-4.2%	-5.3%
Cc1ccnc(NC(=O)CCC(=O)N(CC(=O)NCCc2ccccc2)c2ccccc2F)c1	-0.1%	-17.4%	-8.0	-4.6%	-3.8%
COc1ccc(OC)c(CNC(=O)c2cc3cc4ccc(OC)cc4nc3o2)c1	/	/	/	-8.2%	27.2%
COc1ccc2c(C(=O)c3ccc(Cl)cc3)n(CCCC(N)=O)[n+]([O-])c2c1	-0.3%	-2.5%	37.8	-24.3%	-10.0%
Cc1ccc(S(=O)(=O)CCC(=O)c2cccc([N+](=O)[O-])c2)cc1	6.51µM*	?	-98.0*	2.59µM*	2.06µM*
Cc1ccccc1NC(=S)NCc1cccn1C	6.1%	2.9%	5.4	-0.7%	2.6%
O=c1oc2c3c4c(cc2c2c1CCC2)OCCN4CCC3	-20.2%	-12.0%	?	?	18.4µM*
Cc1cc(C)cc(NC(=S)NCc2ccc3[nH]c4c(c3c2)CCCC4)c1	-22.9%	-19.6%	?	16.4µM*	?
CCCCCNC(=O)Cn1c(=O)c2c(ncn2CC(C)C)n(Cc2ccccc2)c1=O	17.7%	11.6%	14.1	-14.4%	8.9%
COC(=O)C1N[C@@H]([C@@H](NC(=O)COc2ccccc2)C(=O)Nc2ccc(OC)cc2)SC1(C)C (some centres undefined)	2.3%	12.3%	4.5	?	?
Cc1cc(-c2ccccc2)nc(N/N=C/c2ccc(N(C)C)cc2)n1	9.1%	-17.7%	-20.5	14.6µM*	?
COc1cc(C2C(C#N)=C(N)OC3=C2C(=O)CC(C)(C)C3)ccc1OCCN1CCOCC1 (centres undefined)	10.0%	24.9%	18.9	-13.8%	-1.2%
Cc1ccc(C2(c3ccccc3)NC(=O)N(CC(=O)NCc3ccccc3)C2=O)cc1C (centres undefined)	-16.5%	-20.1%	?	23.1µM*	?
CC1CC(C)CN(S(=O)(=O)c2ccc3c(c2)CC(=O)N3)C1 (centres undefined)	-0.2%	4.3%	3.3	6.3%	0.2%
CCN(C(=O)Cn1nc(C)c([N+](=O)[O-])c1C)C1CCS(=O)(=O)C1 (centres undefined)	10.2%	22.9%	10.1	-13.6%	-0.6%
COc1ccc(NC(=O)C2CCCN2S(=O)(=O)c2ccc3c(c2)CCC(=O)N3)c(OC)c1 (centres undefined)	-6.1%	3.3%	-15.1	16.4µM*	13µM*
O=C(NCc1cccc(F)c1)C1CCN(c2nc3ccccc3nc2C(F)(F)F)CC1	/	/	/	?	-23.7%
Cc1ccc(CNC(=S)Nc2ccc(C)c([N+](=O)[O-])c2)cc1	0.8%	6.0%	13.4	14.6µM*	23.1µM*
COc1ccc(C(=O)NCCCNC(=O)c2ccc(C)nc2)cc1	7.8%	1.5%	5.1	-17.5%	4.4%
CC(/C=C1\SC(=S)N(CCC(=O)Nc2nc(C)cs2)C1=O)=C\c1ccccc1	1.2%	6.6%	-6.0	?	?
Oc1c(CN2CCCCC2)cc(COCc2ccccc2)c2cccnc12	2.91µM*	7.31µM*	-105.0*	4.61µM*	4.11µM*

Assay outcomes (PubChem)
